# In PubChem BioAssay AID1159580 (chemical genetic matrix, 2015):
# Values joined by “and” are separate entries in the source; they are usually repeats but may differ in a detail not shown here. Equal entries are not always repeated. About 2,000 (36%) of roughly 5,500 compounds were called active. Another 18% or so got no clear call; they are omitted. No stated cut-off is given here; in the data, active means normalized growth mostly below about 0.91 (no sharp cut-off); inconclusive means no clear call, values can overlap the other calls; inactive means mostly above about 0.92. Some of the results follow.
# Test: chemical genetic growth profiling, strain panel (AID 1159580);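 further: tested at 20 µM; growth read once vehicle control cultures reached saturation at 30 °C; 1 = growth at the plate median or of vehicle wells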
# Details: growth OD
# [1] = S. cerevisiae deletion strains, locus YAL013W, strain DEP1, stronger effect = lower value
# [2] = S. cerevisiae deletion strains, locus YBR229C, strain ROT2, stronger effect = lower value
# [3] = S. cerevisiae deletion strains, locus YDL101C, strain DUN1, stronger effect = lower value
# [4] = S. cerevisiae deletion strains, locus YDR150W, strain NUM1, stronger effect = lower value
# [5] = S. cerevisiae deletion strains, locus YEL061C, strain CIN8, stronger effect = lower value
# [6] = S. cerevisiae deletion strains, locus YGR078C, strain PAC10, stronger effect = lower value
# [7] = S. cerevisiae deletion strains, locus YHR030C, strain SLT2, stronger effect = lower value
# [8] = S. cerevisiae deletion strains, locus YJR043C, strain POL32, stronger effect = lower value
# [9] = S. cerevisiae deletion strains, locus YJR075W, strain HOC1, stronger effect = lower value
# [10] = S. cerevisiae deletion strains, locus YKL190W, strain CNB1, stronger effect = lower value
# [11] = S. cerevisiae deletion strains, locus YLR039C, strain RIC1, stronger effect = lower value
# [12] = S. cerevisiae deletion strains, locus YLR262C, strain YPT6, stronger effect = lower value
# [13] = S. cerevisiae deletion strains, locus YNL322C, strain KRE1, stronger effect = lower value
# [14] = S. cerevisiae deletion strains, locus YPL055C, strain LGE1, stronger effect = lower value
# [15] = S. cerevisiae deletion strains, locus YPL241C, strain CIN2, stronger effect = lower value
smiles,measurement,setting,value
O=C(COc1ccc(Cl)cc1)N1CCN(Cc2ccc3c(c2)OCO3)CC1,normalized growth,[1],0.989 (inactive)
same,normalized growth,"S. cerevisiae deletion strains, locus YBR021W, strain FUR4, stronger effect = lower value",0.977 (inactive)
same,normalized growth,[2],0.98 (inactive)
same,normalized growth,"S. cerevisiae deletion strains, locus YCL029C, strain bik1, stronger effect = lower value",0.979 (inactive)
same,normalized growth,"S. cerevisiae deletion strains, locus YDL035C, strain GPR1, stronger effect = lower value",0.93 (inactive)
same,normalized growth,"S. cerevisiae deletion strains, locus YDL074C, strain BRE1, stronger effect = lower value",1 (inactive)
same,normalized growth,[3],0.985 (inactive)
same,normalized growth,"S. cerevisiae deletion strains, locus YDL134C, strain PPH21, stronger effect = lower value",0.958 (inactive)
same,normalized growth,"S. cerevisiae deletion strains, locus YDL185W, strain tfp1, stronger effect = lower value",0.962 (inactive)
same,normalized growth,"S. cerevisiae deletion strains, locus YDL192W, strain arf1, stronger effect = lower value",0.945 (inactive)
same,normalized growth,"S. cerevisiae deletion strains, locus YDR101C, strain arx1, stronger effect = lower value",1.01 (inactive)
same,normalized growth,[4],0.976 (inactive)
same,normalized growth,"S. cerevisiae deletion strains, locus YDR162C, strain NBP2, stronger effect = lower value",0.918 (inactive)
same,normalized growth,"S. cerevisiae deletion strains, locus YDR318W, strain mcm21, stronger effect = lower value",0.921 (inactive)
same,normalized growth,"S. cerevisiae deletion strains, locus YDR388W, stronger effect = lower value",0.972 (inactive)
same,normalized growth,"S. cerevisiae deletion strains, locus YDR502C, strain sam2, stronger effect = lower value",0.908 (active)
same,normalized growth,[5],0.985 (inactive)
same,normalized growth,"S. cerevisiae deletion strains, locus YER110C, stronger effect = lower value",0.962 (inactive)
same,normalized growth,"S. cerevisiae deletion strains, locus YER155C, strain BEM2, stronger effect = lower value",1.02 (inactive)
same,normalized growth,"S. cerevisiae deletion strains, locus YER167W, strain BCK2, stronger effect = lower value",0.987 (inactive)
same,normalized growth,"S. cerevisiae deletion strains, locus YGL078C, strain dbp3, stronger effect = lower value",1 (inactive)
same,normalized growth,"S. cerevisiae deletion strains, locus YGL086W, strain mad1, stronger effect = lower value",0.973 (inactive)
same,normalized growth,"S. cerevisiae deletion strains, locus YGL248W, strain PDE1, stronger effect = lower value",0.983 (inactive)
same,normalized growth,[6],0.952 (inactive)
same,normalized growth,"S. cerevisiae deletion strains, locus YGR135W, strain pre9, stronger effect = lower value",0.825 (active)
same,normalized growth,"S. cerevisiae deletion strains, locus YGR252W, strain gcn5, stronger effect = lower value",0.938 (inactive)
same,normalized growth,[7],0.954 (inactive) and 0.981 (inactive)
same,normalized growth,"S. cerevisiae deletion strains, locus YHR079C, strain IRE1 (second series), stronger effect = lower value",0.977 (inactive)
same,normalized growth,"S. cerevisiae deletion strains, locus YHR079C, strain IRE1, stronger effect = lower value",0.972 (inactive)
same,normalized growth,"S. cerevisiae deletion strains, locus YHR094C, strain hxt1, stronger effect = lower value",0.978 (inactive)
same,normalized growth,"S. cerevisiae deletion strains, locus YHR129C, strain ARP1, stronger effect = lower value",0.977 (inactive)
same,normalized growth,"S. cerevisiae deletion strains, locus YHR200W, strain rpn10, stronger effect = lower value",0.976 (inactive)
same,normalized growth,"S. cerevisiae deletion strains, locus YIL066C, strain RNR3, stronger effect = lower value",0.887 (inactive)
same,normalized growth,"S. cerevisiae deletion strains, locus YIL073C, strain SPO22, stronger effect = lower value",0.827 (inactive)
same,normalized growth,"S. cerevisiae deletion strains, locus YIL125W, strain kgd1, stronger effect = lower value",1 (inactive)
same,normalized growth,"S. cerevisiae deletion strains, locus YIR030C, strain dcg1, stronger effect = lower value",0.973 (inactive)
same,normalized growth,"S. cerevisiae deletion strains, locus YJL095W, strain BCK1, stronger effect = lower value",0.773 (active) and 0.983 (inactive)
same,normalized growth,"S. cerevisiae deletion strains, locus YJL134W, strain LCB3, stronger effect = lower value",0.977 (inactive)
same,normalized growth,"S. cerevisiae deletion strains, locus YJL168C, strain set2, stronger effect = lower value",0.98 (inactive)
same,normalized growth,"S. cerevisiae deletion strains, locus YJL187C, strain SWE1 (second series), stronger effect = lower value",0.932 (inactive)
same,normalized growth,[8],1.08 (inactive)
same,normalized growth,"S. cerevisiae deletion strains, locus YJR066W, strain TOR1, stronger effect = lower value",0.916 (inactive)
same,normalized growth,[9],0.943 (inactive)
same,normalized growth,"S. cerevisiae deletion strains, locus YKL009W, strain mrt4, stronger effect = lower value",0.987 (inactive)
same,normalized growth,"S. cerevisiae deletion strains, locus YKL068W, stronger effect = lower value",0.983 (inactive)
same,normalized growth,"S. cerevisiae deletion strains, locus YKL085W, strain MDH1 (second series), stronger effect = lower value",0.98 (inactive)
same,normalized growth,"S. cerevisiae deletion strains, locus YKL085W, strain MDH1, stronger effect = lower value",0.98 (inactive)
same,normalized growth,[10],0.976 (inactive)
same,normalized growth,"S. cerevisiae deletion strains, locus YKR001C, strain vps1, stronger effect = lower value",1.04 (inactive)
same,normalized growth,[11],0.738 (inactive)
same,normalized growth,"S. cerevisiae deletion strains, locus YLR058C, strain SHM2, stronger effect = lower value",0.962 (inactive)
same,normalized growth,"S. cerevisiae deletion strains, locus YLR102C, strain apc9, stronger effect = lower value",0.986 (inactive)
same,normalized growth,"S. cerevisiae deletion strains, locus YLR113W, strain HOG1, stronger effect = lower value",1 (inactive)
same,normalized growth,[12],0.668 (inactive)
same,normalized growth,"S. cerevisiae deletion strains, locus YLR268W, strain sec22, stronger effect = lower value",0.911 (inactive)
same,normalized growth,"S. cerevisiae deletion strains, locus YLR330W, strain CHS5, stronger effect = lower value",0.979 (inactive)
same,normalized growth,"S. cerevisiae deletion strains, locus YLR342W, strain FKS1 (second series), stronger effect = lower value",0.902 (inactive)
same,normalized growth,"S. cerevisiae deletion strains, locus YLR371W, strain rom2, stronger effect = lower value",0.985 (inactive)
same,normalized growth,"S. cerevisiae deletion strains, locus YLR418C, strain cdc73, stronger effect = lower value",0.864 (inactive)
same,normalized growth,"S. cerevisiae deletion strains, locus YML016C, strain PPZ1, stronger effect = lower value",0.97 (inactive)
same,normalized growth,"S. cerevisiae deletion strains, locus YML032C, strain rad52, stronger effect = lower value",0.952 (inactive)
same,normalized growth,"S. cerevisiae deletion strains, locus YML124C, strain tub3, stronger effect = lower value",0.998 (inactive)
same,normalized growth,"S. cerevisiae deletion strains, locus YMR078C, strain ctf18, stronger effect = lower value",0.971 (inactive)
same,normalized growth,"S. cerevisiae deletion strains, locus YMR223W, strain ubp8, stronger effect = lower value",0.898 (active)
same,normalized growth,"S. cerevisiae deletion strains, locus YMR307W, strain GAS1, stronger effect = lower value",1.01 (inactive)
same,normalized growth,"S. cerevisiae deletion strains, locus YNL067W, strain RPL9B, stronger effect = lower value",0.957 (inactive)
same,normalized growth,"S. cerevisiae deletion strains, locus YNL183C, strain NPR1, stronger effect = lower value",0.918 (inactive)
same,normalized growth,"S. cerevisiae deletion strains, locus YNL233W, strain BNI4, stronger effect = lower value",0.941 (inactive)
same,normalized growth,"S. cerevisiae deletion strains, locus YNL250W, strain rad50, stronger effect = lower value",0.981 (inactive)
same,normalized growth,"S. cerevisiae deletion strains, locus YNL271C, strain bni1, stronger effect = lower value",0.988 (inactive)
same,normalized growth,"S. cerevisiae deletion strains, locus YNL298W, strain CLA4, stronger effect = lower value",0.983 (inactive)
same,normalized growth,"S. cerevisiae deletion strains, locus YNL307C, strain MCK1, stronger effect = lower value",0.9 (active)
same,normalized growth,[13],0.976 (inactive)
same,normalized growth,"S. cerevisiae deletion strains, locus YNR052C, strain pop2, stronger effect = lower value",0.943 (inactive)
same,normalized growth,"S. cerevisiae deletion strains, locus YOL012C, strain htz1",1.78 (inactive)
same,normalized growth,"S. cerevisiae deletion strains, locus YOL147C, strain pex11, stronger effect = lower value",0.962 (inactive)
same,normalized growth,"S. cerevisiae deletion strains, locus YOR061W, strain CKA2, stronger effect = lower value",0.971 (inactive)
same,normalized growth,"S. cerevisiae deletion strains, locus YOR069W, strain VPS5, stronger effect = lower value",0.973 (inactive)
same,normalized growth,"S. cerevisiae deletion strains, locus YOR136W, strain idh2, stronger effect = lower value",0.992 (inactive)
same,normalized growth,"S. cerevisiae deletion strains, locus YOR144C, strain elg1, stronger effect = lower value",0.993 (inactive)
same,normalized growth,"S. cerevisiae deletion strains, locus YOR184W, strain ser1, stronger effect = lower value",0.845 (active)
same,normalized growth,"S. cerevisiae deletion strains, locus YOR231W, strain MKK1, stronger effect = lower value",0.999 (inactive)
same,normalized growth,"S. cerevisiae deletion strains, locus YOR316C, strain cot1, stronger effect = lower value",0.984 (inactive)
same,normalized growth,[14],0.998 (inactive)
same,normalized growth,[15],0.974 (inactive)
same,normalized growth,"S. cerevisiae deletion strains, locus YPL256C, strain CLN2, stronger effect = lower value",0.97 (inactive)
same,normalized growth,"S. cerevisiae deletion strains, locus YPR119W, strain clb2, stronger effect = lower value",0.989 (inactive)
same,normalized growth,"S. cerevisiae deletion strains, locus YPR141C, strain kar3, stronger effect = lower value",0.988 (inactive)
same,normalized growth,"S. cerevisiae deletion strains, locus YPR163C, strain tif3, stronger effect = lower value",0.955 (inactive)
same,normalized growth,"S. cerevisiae deletion strains, locus YPR167C, strain met16, stronger effect = lower value",0.987 (inactive)
same,normalized growth,"S. cerevisiae deletion strains, strain wtn01, stronger effect = lower value",0.905 (inactive)
Cc1noc(C)c1C(=O)N1CCN(c2ncc(C(F)(F)F)cc2Cl)CC1,normalized growth,[1],0.994 (inactive)
same,normalized growth,[2],0.988 (inactive)
same,normalized growth,"S. cerevisiae deletion strains, locus YCL061C, strain MRC1, stronger effect = lower value",0.993 (inactive)
same,normalized growth,[3],0.977 (inactive)
same,normalized growth,[4],0.897 (inactive)
same,normalized growth,[5],0.975 (inactive)
same,normalized growth,[6],0.994 (inactive)
same,normalized growth,[7],1.07 (inactive)
same,normalized growth,"S. cerevisiae deletion strains, locus YHR087W, strain rtc3, stronger effect = lower value",0.975 (inactive)
same,normalized growth,[8],0.998 (inactive)
same,normalized growth,[9],0.972 (inactive)
same,normalized growth,[10],1 (inactive)
same,normalized growth,[11],0.995 (inactive)
same,normalized growth,"S. cerevisiae deletion strains, locus YLR058C, strain SHM2 (second series), stronger effect = lower value",1 (inactive)
same,normalized growth,"S. cerevisiae deletion strains, locus YLR085C, strain ARP6, stronger effect = lower value",0.982 (inactive)
same,normalized growth,[12],0.979 (inactive)
same,normalized growth,"S. cerevisiae deletion strains, locus YML094W, strain GIM5, stronger effect = lower value",0.968 (inactive)
same,normalized growth,"S. cerevisiae deletion strains, locus YMR219W, strain ESC1, stronger effect = lower value",1 (inactive)
same,normalized growth,"S. cerevisiae deletion strains, locus YMR263W, strain SAP30, stronger effect = lower value",1.01 (inactive)
same,normalized growth,"S. cerevisiae deletion strains, locus YNL128W, strain TEP1, stronger effect = lower value",0.99 (inactive)
same,normalized growth,"S. cerevisiae deletion strains, locus YNL153C, strain GIM3, stronger effect = lower value",0.986 (inactive)
same,normalized growth,"S. cerevisiae deletion strains, locus YNL298W, strain CLA4 (second series), stronger effect = lower value",1.02 (inactive)
same,normalized growth,[13],0.989 (inactive)
same,normalized growth,"S. cerevisiae deletion strains, locus YNR030W, strain Alg12, stronger effect = lower value",0.97 (inactive)
same,normalized growth,"S. cerevisiae deletion strains, locus YOL006C, strain TOP1, stronger effect = lower value",0.99 (inactive)
same,normalized growth,[14],0.933 (inactive)
same,normalized growth,[15],1.1 (inactive)
same,normalized growth,"S. cerevisiae deletion strains, locus YPR135W, strain CTF4, stronger effect = lower value",0.942 (inactive)
same,normalized growth,"S. cerevisiae strains, strain wild type, stronger effect = lower value",0.993 (inactive)
